Experimental data: PubChem BioAssay (NCI)
This is part of a sample that, as a whole, favours compounds with a hit. Of some 83,000 tested, about 20% had one in any assay.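 Cells were grown in 96-well plates and exposed to the test compound at a single concentration for 48 hours; results are reported as percent growth, with values below 10 considered active.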 A number with no mark means an inactive call. Calls of active or inactive are those of the source.

Tests used:
Assay in all cases: NCI-60 one-dose screen, 48 h (100 = growth as untreated, 0 = no growth, -100 = all killed)
Conditions in all cases: 10 µM unless noted
EKVX NSCLC = test system: EKVX NSCLC
SN12C renal = test system: SN12C renal
UO-31 renal = test system: UO-31 renal
TK-10 renal = test system: TK-10 renal
ACHN renal = test system: ACHN renal
CAKI-1 renal = test system: CAKI-1 renal
A498 renal = test system: A498 renal
CCRF-CEM leukemia = test system: CCRF-CEM leukemia
MOLT-4 leukemia = test system: MOLT-4 leukemia
SR leukemia = test system: SR leukemia
OVCAR-8 ovarian = test system: OVCAR-8 ovarian
OVCAR-5 ovarian = test system: OVCAR-5 ovarian
OVCAR-4 ovarian = test system: OVCAR-4 ovarian
IGROV1 ovarian = test system: IGROV1 ovarian
OVCAR-3 ovarian = test system: OVCAR-3 ovarian
HS 578T breast = test system: HS 578T breast
NCI/ADR-RES ovarian = test system: NCI/ADR-RES ovarian
T-47D breast = test system: T-47D breast
RPMI-8226 leukemia = test system: RPMI-8226 leukemia
SK-OV-3 ovarian = test system: SK-OV-3 ovarian

| SMILES | growth (EKVX NSCLC) | growth (SN12C renal) | growth (UO-31 renal) | growth (TK-10 renal) | growth (ACHN renal) | growth (CAKI-1 renal) | growth (A498 renal) | growth (CCRF-CEM leukemia) | growth (MOLT-4 leukemia) | growth (SR leukemia) | growth (OVCAR-8 ovarian) | growth (OVCAR-5 ovarian) | growth (OVCAR-4 ovarian) | growth (IGROV1 ovarian) | growth (OVCAR-3 ovarian) | growth (HS 578T breast) | growth (NCI/ADR-RES ovarian) | growth (T-47D breast) | growth (RPMI-8226 leukemia) | growth (SK-OV-3 ovarian) |
| --- | --- | --- | --- | --- | --- | --- | --- | --- | --- | --- | --- | --- | --- | --- | --- | --- | --- | --- | --- | --- |
| O=C(CSc1nnc(-c2ccc3nc(-c4ccc(Cl)cc4)[nH]c3c2)o1)Nc1ccc(C(=O)/C=C/c2ccc(Cl)cc2)cc1 | 93.8% | 84.9% | 75.3% | 129% | 98.1% | 83.6% | 90.1% | 86.4% | 77.8% | 49.7% | 97.1% | 108% | 101% | 85.5% | 121% | 89% | 105% | 87.1% | – | – |
| Nc1cc(-c2c[nH]c3ccc(F)cc23)nc2cc(-c3c[nH]c4ccc(F)cc34)nn12 | 78.2% | 99% | 75.8% | 118% | 66.3% | 77.8% | – | 7.99% (active) | 39% | -22.1% (active) | 89.8% | 115% | 96.1% | 94.8% | 94.4% | 112% | 93% | 81.7% | 30.7% | 135% |
| COc1ccccc1C(=O)CSc1nc(Nc2ccc(S(N)(=O)=O)cc2)c2ccccc2n1 | 92.6% | 81.1% | 90.6% | 116% | 92.1% | 91.1% | 99.8% | 87.3% | 93% | 64.3% | 90.5% | 90.8% | 86.6% | 95.5% | 107% | 96.9% | 106% | 89.6% | – | 121% |
| COC(=O)c1ccc(NC(=S)N2CCc3ccc([N+](=O)[O-])cc3C2)cc1O | 99.2% | 99.8% | 85.5% | 137% | 95.4% | 92.7% | – | 94.9% | 91.7% | 95.5% | 101% | 103% | 112% | 99% | 116% | 102% | 107% | 103% | 101% | 98.4% |
| Nc1nc(N)c2c(n1)NC(c1ccc(C(F)(F)F)cc1)CC(c1ccc(Nc3nc(NCCO)nc(Nc4ccc(Cl)cc4)n3)cc1)=N2 (stereo not given) | -47.3% (active) | -40.2% (active) | -48.6% (active) | 91.1% | -90.2% (active) | -88.1% (active) | – | -5.25% (active) | -15.2% (active) | -31.7% (active) | -26.1% (active) | -88.7% (active) | -9.44% (active) | -67.7% (active) | -20.9% (active) | -10.5% (active) | -29.3% (active) | 36% | -36.9% (active) | -26% (active) |
| O=C(Nc1nc2ccc(O)cc2s1)c1cccc(C(F)(F)F)c1 | 55.6% | 68.9% | 33.4% | 80.8% | 53% | 53% | 78.9% | 31% | 34.6% | 75.7% | 55.5% | 93.4% | 63.6% | 64.4% | 67.2% | 101% | – | 51.3% | – | – |
| CCOC(=O)c1c(Nc2ccccc2)nn2c(N)c(C#N)c(-c3ccccc3)nc12 | 82.3% | 93.9% | 81.1% | 105% | 83.4% | 72% | – | 68.3% | 46.8% | 58.9% | 94% | 109% | 82.5% | 90.2% | – | 75.2% | 88.7% | 55.5% | 68.8% | 108% |
| Nc1c(C(=O)Nc2ccc(C(F)(F)F)cc2)sc2nc(-c3cnccn3)cc(-c3cccs3)c12 | 76.1% | 94.9% | 59.5% | 174% | 43.3% | 16.2% | – | 84.7% | 75.7% | 66.3% | 66.7% | 102% | 63.5% | 83.9% | 96% | 70.3% | 78.2% | 90.3% | 72.2% | 88.1% |
| C#Cc1nc(C2=C(C)C(O)/C(=N/O)C2)cs1 (stereo not given) | 91.3% | 99.9% | -91.1% (active) | 162% | 21.5% | 76.5% | – | -27.7% (active) | 86.5% | -32.8% (active) | 94.3% | 100% | 89.6% | -41.6% (active) | 125% | 97.6% | 1% (active) | 89.9% | – | 111% |
| COC(=O)C1CN(S(=O)(=O)/N=C2\NC(=O)NC2=C(Cl)Cl)C1 | 104% | 101% | 88.7% | 139% | 106% | 101% | – | 95.5% | 104% | 94.4% | 99.9% | 116% | 123% | 109% | 116% | 104% | 109% | 81% | 85.2% | 113% |
| COc1ccc(C(=O)/C=C/c2ccc(Oc3nc(NCCO)nc(N4CCOCC4)n3)c(OC)c2)cc1 | 90.1% | 86.2% | 67.4% | 140% | 62.5% | 56% | – | 9.43% (active) | 10.6% | 5.16% (active) | 69.6% | 99.9% | 81.8% | 78.6% | 101% | 78.1% | 82.9% | 94.1% | 9.42% (active) | 108% |
| C#Cc1nc(C2=C(C)C(=N\O)/C(=N/O)C2)cs1 | 95.7% | 98.2% | -92.4% (active) | 196% | 78.7% | 93.7% | – | 87.1% | 88% | 54.4% | 92.3% | 109% | 99% | -14.1% (active) | 118% | 86.7% | 38.5% | 82.6% | 72.2% | 105% |
| COc1ccc(/C=N/Nc2ccnc3cc(Cl)ccc23)cc1Cl | 12.2% | -70.8% (active) | -90% (active) | -81.6% (active) | -99.8% (active) | -83.5% (active) | – | -19.8% (active) | -25.3% (active) | -9.69% (active) | -57.6% (active) | -71.9% (active) | -60.7% (active) | -59.5% (active) | -92.2% (active) | -53.5% (active) | 0.936% (active) | -62% (active) | -37.8% (active) | 123% |
| COc1ccc(Cc2nn(CC(=O)N/N=C/c3ccc(Cl)cc3)c(=O)c3c(C)noc23)cc1 | 88.8% | 66% | 84.9% | 95.5% | 72.7% | 80.8% | – | 74.8% | 89.7% | 53.9% | 61.9% | 97.3% | 59.2% | 82.1% | 107% | 22.1% | – | 58.9% | 87.4% | – |
| COc1cccc(-c2nn(-c3ccccc3)cc2-c2ccnc(N3CCN(C(=O)Nc4ccc(F)cc4)CC3)c2)c1 | 62.1% | 67.4% | 34.4% | 92.9% | 67.6% | 49.2% | – | 31.8% | 19.3% | 24.8% | 48.8% | 97.6% | 51.2% | 79.1% | – | 85.8% | 33.4% | 3.31% (active) | 21.4% | 107% |
| O=C1C2=C(C(=O)c3c(O)cccc31)C(c1ccco1)c1sc(=O)[nH]c1S2 (stereo not given) | 83.4% | -73.6% (active) | 25.1% | 146% | 39.6% | 70.4% | – | 13% | 0.849% (active) | 15.8% | 2.5% (active) | 11.7% | 24.3% | 28.1% | – | -10.4% (active) | 9.22% (active) | 23.6% | 18.7% | 115% |
